The results in this text go back to PubChem BioAssay (NCI).

The panel holds about 83,000 compounds, 20% with a hit somewhere; the sample as a whole holds those more often.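 Values shown are percent growth following 48 h exposure of cells in 96-well plates to a single concentration of compound; below 10 was considered active.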 A number with no mark means an inactive call. Activity calls are given as the source filed them.

Common to all, as to experiment: NCI-60 one-dose screen, 48 h (100 = growth as untreated, 0 = no growth, -100 = all killed)
Assay [1] has as its system BT-549 breast. Conditions: 10 µM unless noted.
For assay [2], the system named is MDA-MB-435 melanoma. To be noted: 10 µM unless noted.
The subject of assay [3] is SW-620 colon. To be noted: 10 µM unless noted.
Assay [4] concerns MCF7 breast. Conditions: 10 µM.
Assay [5] concerns HCT-116 colon. Conditions: 10 µM unless noted.
Assay [6] concerns HCC-2998 colon. Conditions: 10 µM unless noted.
The test system of assay [7] is KM12 colon. Conditions: 10 µM unless noted.

Take `O=C(Nc1ccccc1O)c1ccc(Oc2cccc(C(=O)Nc3ccccc3O)c2)cc1`: the growth in assay [1] was 3.78% (active); in assay [2], 28.3%; in assay [3], 18.4%; in assay [4], 11.3%; in assay [5], 9.66% (active); in assay [6] it was 21%. Further, in assay [7], the growth was 15.8%.

In the case of `O=C1N=c2ccccc2=C1c1sc(=Nc2ccccc2)n(Nc2ccccc2)c1O`, the growth is 106% in assay [1]; -23% (active) in assay [2]; 108% in assay [3]; 103% in assay [4]; 104% in assay [5]; 116% in assay [6]. The growth in assay [7] is 103%.

`CCN1C(=O)N(CC)C2Nn3c(s/c(=C4\C(=O)N(C(C)C)c5ccccc54)c3=O)=NC21` (configuration not stated): the growth in assay [1] is 27.7%; in assay [2], 1.02% (active); in assay [3], 32.4%; in assay [4], 9% (active); in assay [5], 6.5% (active); in assay [6], 34.6%. Further, the growth in assay [7] was 28.5%.

For the compound `COc1ccc2[nH]c(O)c(N=NC(=O)c3oc4ccccc4c3C)c2c1`, the growth in assay [1] was 70.1%; in assay [2], 28.9%; in assay [3] it was 35.1%; in assay [4], 22.9%; in assay [5], -28.6% (active); in assay [6] it was 45.5%. The growth in assay [7] is 43.8%.

As for `O=C(c1nc2ccccc2[nH]1)C1C(c2cccc([N+](=O)[O-])c2)C2CC3CCCCC3N2[C@@]12C(=O)Nc1cc(Cl)ccc12` (some centres not stated), the growth in assay [1] was 52.9%; in assay [2], 35.8%; in assay [3] it was 37.9%; in assay [4], 16.3%; in assay [5] it was 13%; in assay [6], 23.9%. Further, in assay [7], the growth was 32.5%.

Take `CCOC(=O)c1sc(-c2ccc(OS(=O)(=O)c3ccccc3[N+](=O)[O-])c(C=O)c2)nc1C`: the growth is 47.7% in assay [1]; 78.4% in assay [2]; 36.8% in assay [3]; 20.8% in assay [4]; 13.6% in assay [5]; 111% in assay [6]. For the same compound, the growth in assay [7] was 96.2%.

Turning to `CC/C(=C(\CC)c1ccc(OCC[N+](C)(C)C)cc1)c1ccc(OC)cc1`, the growth in assay [1] is 74.5%; in assay [2] it was 86%; in assay [3], 68.5%; in assay [4] it was 89%; in assay [5], 48.9%; in assay [6], 47.9%. The growth in assay [7] is 51.3%.

Turning to `O=c1c2cccc(F)c2sc2c(N3CCNCC3)nc3ccccc3c12`, the growth in assay [1] is 73.7%; in assay [2], 2.82% (active); in assay [3], -39.8% (active); in assay [4], -20.6% (active); in assay [5], 7.91% (active); in assay [6], -6.49% (active). In addition, the growth in assay [7] was 10.4%.

With `c1ccc2c(c1)oc1cc3sccc3nc12`, the growth is 89.5% in assay [1]; 99.7% in assay [2]; 96.6% in assay [3]; 99.8% in assay [4]; 96.7% in assay [5]; 118% in assay [6]. For the same compound, in assay [7], the growth was 108%.

As to `O=C(NC1CCCCC1)C(c1cccs1)N(CCc1ccccc1)C(=O)c1ccco1` (configuration not stated), the growth in assay [1] is 103%; in assay [2], 104%; in assay [3] it was 96.1%; in assay [4], 88.3%; in assay [5] it was 82.9%; in assay [6] it was 105%. Besides, in assay [7], the growth was 98%.

In the case of `C=CCN1C(=O)/C(=c2\sc3n(c2=O)NC2C(N=3)N(CC)C(=O)N2CC)c2ccccc21` (configuration not stated), the growth in assay [1] is 48.6%; in assay [2], -7.64% (active); in assay [3], 34.3%; in assay [4], 34.3%; in assay [5], 14.8%; in assay [6] it was 38%. Further, the growth in assay [7] is 24.5%.

On to `CCCCN1CCN(c2ccc3nc(-c4ccc5nc(-c6ccc(OCC)cc6)[nH]c5c4)[nH]c3c2)CC1`, for which the growth in assay [1] is 83.9%; in assay [2] it was 55.1%; in assay [3], 8.61% (active); in assay [4], 1.77% (active); in assay [5], 21.1%; in assay [6], 90.3%. In addition, the growth in assay [7] was 49.1%.

On to `O=S(=O)(c1ccc(NC(=S)NC23CC4CC(CC(C4)C2)C3)cc1)N1CCCCC1`, for which the growth is 93.8% in assay [1]; 96% in assay [2]; 55.8% in assay [3]; 94.2% in assay [4]; 50.5% in assay [5]; 114% in assay [6]. Further, the growth in assay [7] was 24.7%.

On to `FC(F)(F)c1cccc(CNC2CCN(CCc3ccccc3)CC2)c1`, for which the growth is 96.4% in assay [1]; 43.6% in assay [2]; 63% in assay [3]; 74.9% in assay [4]; 31.3% in assay [5]; 19.5% in assay [6]. For the same compound, the growth in assay [7] is 70.2%.

For `Cc1sc2ncn(CC(=O)Nc3ccc(S(N)(=O)=O)cc3)c(=O)c2c1C`, the growth is 97.7% in assay [1]; 105% in assay [2]; 100% in assay [3]; 101% in assay [4]; 106% in assay [5]; 113% in assay [6]. In assay [7], the growth is 102%.

Turning to `Clc1ncccc1Nc1ccc2nnc(-c3ccncc3)n2n1`, the growth in assay [1] was 108%; in assay [2], 102%; in assay [3] it was 103%; in assay [4], 94.2%; in assay [5], 101%; in assay [6] it was 95.7%. The growth in assay [7] is 101%.

For `CC1=C(C(=O)OCC2CCN(C(=O)OC(C)(C)C)CC2)[C@@H](c2cccc(C#N)c2)C2=C(CC(C)(C)CC2=O)N1`, the growth is 50.3% in assay [1]; 41.4% in assay [2]; 29.6% in assay [3]; 30.5% in assay [4]; 17.1% in assay [5]; 75.6% in assay [6]. In assay [7], the growth was 36%.

As to `CCOC(=O)c1c2c(n3cccc(Cl)c13)C(=O)c1ncccc1C2=O`, the growth in assay [1] is 69.2%; in assay [2], 79.9%; in assay [3], 36.4%; in assay [4], 43.3%; in assay [5] it was 8.41% (active); in assay [6] it was 46%. Moreover, in assay [7], the growth is 46.3%.

As for `CC1(C)CC2(C)OC2C2(C1)N=NC(=Nc1ccccc1)O2` (configuration not stated), the growth in assay [1] was -19.1% (active); in assay [2], 59.5%; in assay [3], 23%; in assay [4] it was 23.9%; in assay [5], 20%; in assay [6], 102%. Moreover, in assay [7], the growth is 87.7%.

`COc1ccc2sc(N(Cc3cccnc3)C(=O)c3ccc(C#N)cc3)nc2c1`: the growth in assay [1] was 92.1%; in assay [2], 66.5%; in assay [3] it was 90.6%; in assay [4], 87%; in assay [5], 58.2%; in assay [6] it was 82.6%. In addition, the growth in assay [7] is 75.8%.

Regarding `Cc1ccc(CN2CCC(C(=O)Nc3ccc(-c4cc5ccccc5[nH]4)cc3)CC2)o1`, the growth is 72.5% in assay [1]; 58.9% in assay [2]; 66% in assay [3]; 64.1% in assay [4]; 49.9% in assay [5]; 79.4% in assay [6]. In assay [7], the growth is 24.4%.

Turning to `Cc1ccc(Cn2c(N3CCC(C(=O)NCc4cccs4)CC3)nc3ccccc32)cc1`, the growth is 75% in assay [1]; 90% in assay [2]; 93.6% in assay [3]; 95.2% in assay [4]; 58.1% in assay [5]; 90.1% in assay [6]. In assay [7], the growth is 54.8%.

As for `Clc1ccc(Nc2nnc(-c3ccc4c(c3)OCO4)o2)cc1`, the growth in assay [1] is 116%; in assay [2], 99.9%; in assay [3] it was 102%; in assay [4], 93.4%; in assay [5] it was 96.7%; in assay [6], 98.6%. The growth in assay [7] is 99.5%.

As for `COc1c2ccoc2c(/C=C/C=O)c2oc(-c3ccccc3)cc(=O)c12`, the growth in assay [1] was 41.2%; in assay [2] it was 64.6%; in assay [3], 10%; in assay [4], 31.5%; in assay [5] it was -56.6% (active); in assay [6] it was 104%. Moreover, in assay [7], the growth was 91.4%.

For the compound `CC1CCCCN1CCCNC(=O)c1ccc2c(c1)sc1nc(-c3ccc(F)cc3)cn12` (configuration not stated), the growth in assay [1] is 91%; in assay [2], 109%; in assay [3], 105%; in assay [4] it was 99.5%; in assay [5], 89.7%; in assay [6], 88.7%. Also, in assay [7], the growth was 101%.

In the case of `COc1ccc2sc3c(NCCCN)nc4ccccc4c3c(=O)c2c1`, the growth in assay [1] was 82.1%; in assay [2], -79% (active); in assay [3] it was -75% (active); in assay [4], -74.2% (active); in assay [5] it was -84.1% (active); in assay [6], -67.1% (active). The growth in assay [7] was -54.6% (active).
